# Screening results deposited in PubChem BioAssay by National Center for Advancing Translational Sciences (NCATS).
# HT1080NT lethal: kills 2HG-producing HT-1080-NT fibrosarcoma cells; HT-1080-NT fibrosarcoma viability, CellTiter-Glo ATP luminescence, 48 h; Potency, µM (series often up to 46.1 µM), without a hit: at the top dose activity, negative = less viability, hits mostly cytotoxic; 360,000 compounds, 1.6% hits;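 note: NT is the 2HG producing partner of a matched IDH1 knockdown line; potency is the fitted concentration of half-maximal effect; 0% = DMSO-treated cells and -100% = media-only wells without cells; nearly all actives have a fitted effect of over 55% in size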
#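 Luminescent CellTiter-Glo readout after 48 hours of compound exposure at 37 degrees C defined viability of HT-1080-NT cells. Activity was normalized to DMSO wells and cell-free media wells; concentration-response curves were fitted and assigned curve classes.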
# HT1080 IDH1KD tx: HT-1080 IDH1 knockdown cell toxicity (counter line); HT-1080 IDH1 knockdown viability, ATP luminescence, 48 h; Potency, µM (highest dose often 46.1 µM), inactives show at the top dose activity, negative = toxicity, hits mostly cytotoxic; 360,000 compounds, 2% hits; AID 686971;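 note: potency is the fitted concentration of half-maximal effect; 0% = DMSO wells and -100% = cell-free medium wells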
#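 Luminescent ATP read-out (CellTiter-Glo, 10 min at room temperature) after 48 h compound exposure at 37 °C gave viability of IDH1-knockdown HT-1080 cells. Activity was normalised to DMSO and cell-free wells, then fitted as concentration-response curves.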
# ALOX12 inh: inhibitors of human 12S-lipoxygenase ALOX12; P18054; purified 12hLO, xylenol orange hydroperoxide absorbance; Potency, µM (titrated, usually from 108 µM), for the others: at the top dose activity change, negative = inhibition, most hits filed as inhibitors; 580,000 compounds, 1.1% hits; AID 1671190; note: potency is the fitted concentration of half-maximal effect
# Target sequence (P18054 whole entry, looked up): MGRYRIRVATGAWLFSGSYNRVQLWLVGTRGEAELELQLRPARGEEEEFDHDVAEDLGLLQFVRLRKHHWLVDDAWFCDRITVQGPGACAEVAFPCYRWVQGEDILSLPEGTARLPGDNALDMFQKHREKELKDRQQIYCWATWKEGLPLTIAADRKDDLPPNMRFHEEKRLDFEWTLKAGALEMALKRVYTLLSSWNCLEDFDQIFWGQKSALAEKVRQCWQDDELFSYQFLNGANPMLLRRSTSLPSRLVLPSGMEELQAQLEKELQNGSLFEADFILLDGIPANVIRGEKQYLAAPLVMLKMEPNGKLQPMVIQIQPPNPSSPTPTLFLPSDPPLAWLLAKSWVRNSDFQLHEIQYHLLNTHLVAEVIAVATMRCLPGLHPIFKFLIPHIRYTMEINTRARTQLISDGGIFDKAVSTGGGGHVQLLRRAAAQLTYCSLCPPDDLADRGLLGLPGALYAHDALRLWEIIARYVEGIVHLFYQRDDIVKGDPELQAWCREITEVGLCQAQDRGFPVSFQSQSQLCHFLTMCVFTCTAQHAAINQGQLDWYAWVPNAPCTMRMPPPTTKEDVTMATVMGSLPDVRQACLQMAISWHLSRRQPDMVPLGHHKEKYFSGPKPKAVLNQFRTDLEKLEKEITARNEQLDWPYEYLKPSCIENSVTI
#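 Hydroperoxide product was detected by ferrous iron/xylenol orange as the 573 to 405 nm absorbance ratio. Arachidonic acid at 40 uM (final) was turned over for 30 min at room temperature by 150 nM human 12hLO, pH 7.0 Hepes buffer, after 15 min compound preincubation.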
# IL-1B inflam inh: inflammasome signaling inhibition, IL-1 beta readout | THP-1 LPS/ATP IL-1B secretion, AlphaLISA, 16 h; hits give low values | activity change, % at 57.5 µM | 360,000 compounds, 4.7% hits; in the data active = activity change below about -50%; inconclusive = mostly about -30% to -49%
#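 Secreted IL-1B measured by AlphaLISA bead assay after 16 h compound exposure of THP-1 cells; compounds (final up to 57.5 uM) added 1 h before LPS (250 ng/mL) and ATP (1.25 mM) stimulation; lower signal means less secretion.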
# DT40 TDP1 CPT: DT40-hTDP1 cell growth loss with CPT | 420,000 compounds, 12% hits | chicken DT40 Tdp1-/-;hTDP1 cells + 20 nM CPT, ATP luminescence, 48 h | Potency, µM (doses to about 46.2 µM), for inactives: top-dose activity change, negative = growth inhibition, actives largely listed as inhibitors | AID 686979; note: potency is the fitted concentration of half-maximal effect; nearly all actives have a fitted effect of over 55% in size
#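 Cell growth measured by CellTiter-Glo luminescence after a minimum 48 h, 37 C compound exposure with 20 nM CPT in Tdp1-knockout DT40 cells stably expressing hTDP1, seeded 400/well; qHTS titration format.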
# DT40 TDP1 no CPT: qHTS for Inhibitors of human tyrosyl-DNA phosphodiesterase 1 (TDP1): qHTS in cells in absence of CPT. AID 686978, 2013. DT40 Tdp1-/- hTDP1 cells, no CPT, ATP luminescence, 48 h. Potency, µM (titrated, usually from 46.2 µM), for inactives: at the highest dose activity change, negative = growth inhibition, actives largely listed as inhibitors. 420,000 compounds, 15% hits; note: potency is the fitted concentration of half-maximal effect; nearly all actives have a fitted effect of over 55% in size
#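 Chicken DT40 Tdp1-/- cells stably complemented with human TDP1 were seeded at 400 cells/well with DMSO in place of 20 nM camptothecin. After compound pinning, cells grew at least 48 hr at 37 °C; viability read by CellTiter-Glo luminescence.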
# * marks the source's active call; other numbers are inactive results; ? = inconclusive; · = no result given; [ ] = dose if it differs, or a comment. The entries come from a sample that favours hits as a whole. Unless noted, calls come from the whole dose curve; as a rule, active = well fitted curve in the direction sought with a large enough effect; inconclusive = small, poorly fitted or top-dose-only effect, or another doubt; inactive = no such curve, though single readings can be large; an effect the other way counts as inactive or inconclusive. Unless noted, % is set by controls: 0 for no effect and ±100 for the full control effect.
SMILES,HT1080NT lethal,HT1080 IDH1KD tx,ALOX12 inh,IL-1B inflam inh,DT40 TDP1 CPT,DT40 TDP1 no CPT
CN(C)CCOc1ccc2c(c1)C(=O)C(=Cc1ncc([N+](=O)[O-])n1C)C2,23.1µM*,6.51µM*,?,-50.7*,0.146µM*,0.13µM*
COc1ccc(-c2ccc(C#N)c(SCC(=O)Nc3sc4c(c3C#N)CCC4)n2)cc1OC,1.8%,5.8%,0.0%,-4.8,23.1µM*,14.6µM*
Cc1ccccc1-c1cc(-c2ccc(=O)[nH]c2)c2cncn2c1,·,·,13.6%[176 µM],·,·,·
Cc1c(C(=O)c2ccc(F)cc2)c2ccccn2c1CCc1ccccn1,-25.5%,-19.7%,?,-85.7*,?,?
O=C(c1cc2ccccc2cc1O)N1CCN(c2cccc(Cl)c2)CC1,10.6%,2.5%,-24.9%,-1.1,?,?
COc1ccc(-c2nc3ccccc3o2)cc1NC(=O)c1ccc2c(c1)OCO2,·,·,17.0%,·,·,·
COc1ccc(-c2cc(C(=O)Nc3ccc(S(=O)(=O)Nc4onc(C)c4C)cc3)c3ccccc3n2)cc1OC,-3.1%,6.5%,?,9.5,8.5%,-4.5%
CCn1cnc2cc(NCc3ccc(Br)cc3)ccc21,-12.7%,-8.6%,235.4%,?,-26.6%,?
O=S(=O)(c1ccc(Br)s1)N1CCC(Cc2ccccc2)CC1,3.4%,-0.7%,19.0%,-3.2,14.1µM*,?
O=C(CCCC(=O)N1CCN(c2ccc([N+](=O)[O-])cc2)CC1)c1ccccc1,0.9%,-1.5%,-16.8%,?,?,10.3µM*
O=C(CCC(=O)NNC(=O)COc1ccc(Br)cc1Br)NCc1ccccc1,-17.7%,0.0%,-7.9%,-8.8,13.9%,0.2%
O=C(CC(c1ccc(Cl)cc1)S(=O)(=O)c1ccccc1)c1ccc(F)cc1 (stereo not drawn),·,·,1.6%,·,·,·
O=C(/C=C/c1ccccc1)Nc1cccc(C(=O)NC2CC2)c1,13.0%,17.1%,-2.1%,-64.1*,-2.8%,-28.8%
Nc1ccccc1Nc1cc(-c2ccccc2)nn1-c1cccc(Cl)c1,?,?,-11.2%,-52.1*,-15.4%,?
CCC1Oc2ccc(NS(=O)(=O)c3ccccc3)cc2CN(Cc2ccc(F)cc2)C1=O (stereo not drawn),·,·,14.1µM*,·,·,·
Cc1cc(S(=O)(=O)Nc2cc3c(cc2NCc2ccccc2)n(C)c(=O)n3C)ccc1F,·,·,-76.5%,·,7.31µM*,11.6µM*
COc1ccc(C2(C(=O)N3CCCC(c4nc(-c5cccnc5)no4)CCNC(=O)CC3)CC2)cc1 (stereo not drawn),·,·,5.9%,·,·,·
Cn1ncc2c(N3CCN(c4ccc(F)cc4)CC3)ncnc21,·,·,-3.5%,·,?,18.4µM*
CNC(=O)c1cc2c(s1)-c1ccccc1CC2,-17.5%,2.2%,0.0%,-1.8,13.4%,-2.6%
CSc1ncc2c(=O)[nH]c(-c3ccccc3)nc2n1,?,?,18.6%,-73.9*,1.9%,-9.7%
CCCCn1c(SCC(=O)NCc2ccccc2)nc2cc(C(=O)OC)ccc2c1=O,·,·,14.3%,·,·,·
O=C1COCCN1C1CCN(Cc2ccc(C(F)(F)F)cc2)CC1,·,·,16.0%[6.33 µM],·,·,·
CN1C(=O)Cc2cc(S(=O)(=O)CCC(=O)N3CCN(c4cccc(Cl)c4)CC3)ccc21,·,·,-5.2%,·,20.6µM*,8.2µM*
CCCC(C)NC(=O)c1cnn(-c2ccccc2F)c1-n1cccc1 (stereo not drawn),·,·,19.0%,·,·,·
CCN(C(=O)CN1C(=O)S/C(=C\C=C\c2ccccc2)C1=O)C1CCS(=O)(=O)C1 (stereo not drawn),0.9%,0.0%,1.0%,-26.4,1.84µM*,1.46µM*
COc1cccc(/C(O)=C2/C(=O)C(=O)N(c3cc(C)on3)C2c2cccs2)c1 (stereo not drawn),?,?,?,1.5,?,3.66µM*
COc1ccc(C2/C=C\CN(C(=O)Nc3ccccc3)CC(=O)N2Cc2ccc(F)cc2)cc1 (stereo not drawn),-0.8%,-1.6%,0.0%,2.3,?,?
CC1(S(=O)(=O)O)CC(=O)c2ccccc2C1=O (stereo not drawn),18.4µM*,20.6µM*,-20.5%,?,7.31µM*,5.17µM*
Cc1ccc(C(=O)CSc2nc3ccccc3c(=O)[nH]2)cc1C,2.0%,-27.5%,?,21.7,?,?
